According to PubChem BioAssay AID1159580 (chemical genetic matrix, 2015):
In all, about 5,500 compounds went through this assay and about 2,000 (36%) were called active. About 18% were inconclusive and are not listed. Cut-off read from the data, not from the text of the source: active = normalized growth mostly below about 0.91 (no sharp cut-off); inconclusive = no clear call, values can overlap the other calls; inactive = mostly above about 0.92. The list shows a part of the results.

Experiment: chemical genetic growth profiling, strain panel (AID 1159580);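 note: tested at 20 µM; growth read once vehicle control cultures reached saturation at 30 °C; 1 = growth at the plate median or of vehicle wells; lower values mean less growth of the strain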
Details: growth OD
[1] = S. cerevisiae deletion strains, locus YAL013W, strain DEP1, hits give low values

Measured: normalized growth

CCOC(=O)C1(O)Oc2cc(OC)cc(OC)c2C(=O)C1c1ccccc1 (centres undefined)
inactive: [1] 0.969 | S. cerevisiae deletion strains, locus YBR229C, strain ROT2, hits give low values 1.01 | S. cerevisiae deletion strains, locus YCL029C, strain bik1, hits give low values 0.996 | S. cerevisiae deletion strains, locus YDL035C, strain GPR1, hits give low values 0.984 | S. cerevisiae deletion strains, locus YDL074C, strain BRE1, hits give low values 0.947 | S. cerevisiae deletion strains, locus YDL101C, strain DUN1, hits give low values 1 | S. cerevisiae deletion strains, locus YDL134C, strain PPH21, hits give low values 0.986 | S. cerevisiae deletion strains, locus YDL185W, strain tfp1, hits give low values 1 | S. cerevisiae deletion strains, locus YDL192W, strain arf1, hits give low values 0.982 | S. cerevisiae deletion strains, locus YDR101C, strain arx1, hits give low values 0.984 | S. cerevisiae deletion strains, locus YDR162C, strain NBP2, hits give low values 1 | S. cerevisiae deletion strains, locus YDR318W, strain mcm21, hits give low values 0.979 | S. cerevisiae deletion strains, locus YDR388W, hits give low values 0.976 | S. cerevisiae deletion strains, locus YDR502C, strain sam2, hits give low values 0.932 | S. cerevisiae deletion strains, locus YEL061C, strain CIN8, hits give low values 0.996 | S. cerevisiae deletion strains, locus YER110C, hits give low values 0.977 | S. cerevisiae deletion strains, locus YER155C, strain BEM2, hits give low values 0.978 | S. cerevisiae deletion strains, locus YER167W, strain BCK2, hits give low values 1 | S. cerevisiae deletion strains, locus YGL078C, strain dbp3, hits give low values 0.993 | S. cerevisiae deletion strains, locus YGL086W, strain mad1, hits give low values 0.97 | S. cerevisiae deletion strains, locus YGL248W, strain PDE1, hits give low values 0.99 | S. cerevisiae deletion strains, locus YGR135W, strain pre9, hits give low values 0.925 | S. cerevisiae deletion strains, locus YGR252W, strain gcn5, hits give low values 0.815 | S. cerevisiae deletion strains, locus YHR079C, strain IRE1 (second series), hits give low values 0.974 | S. cerevisiae deletion strains, locus YHR094C, strain hxt1, hits give low values 0.981 | S. cerevisiae deletion strains, locus YHR129C, strain ARP1, hits give low values 0.993 | S. cerevisiae deletion strains, locus YHR200W, strain rpn10, hits give low values 0.959 | S. cerevisiae deletion strains, locus YIL066C, strain RNR3, hits give low values 1 | S. cerevisiae deletion strains, locus YIL073C, strain SPO22, hits give low values 0.968 | S. cerevisiae deletion strains, locus YIL125W, strain kgd1, hits give low values 0.989 | S. cerevisiae deletion strains, locus YIR030C, strain dcg1, hits give low values 0.983 | S. cerevisiae deletion strains, locus YJL095W, strain BCK1, hits give low values 0.97 | S. cerevisiae deletion strains, locus YJL134W, strain LCB3, hits give low values 1 | S. cerevisiae deletion strains, locus YJL168C, strain set2, hits give low values 0.977 | S. cerevisiae deletion strains, locus YJL187C, strain SWE1 (second series), hits give low values 0.971 | S. cerevisiae deletion strains, locus YJR043C, strain POL32, hits give low values 0.967 | S. cerevisiae deletion strains, locus YKL009W, strain mrt4, hits give low values 0.985 | S. cerevisiae deletion strains, locus YKL068W, hits give low values 1 | S. cerevisiae deletion strains, locus YKL085W, strain MDH1 (second series), hits give low values 1.01 | S. cerevisiae deletion strains, locus YKL085W, strain MDH1, hits give low values 1.01 | S. cerevisiae deletion strains, locus YKR001C, strain vps1, hits give low values 0.97 | S. cerevisiae deletion strains, locus YLR039C, strain RIC1, hits give low values 1.03 | S. cerevisiae deletion strains, locus YLR058C, strain SHM2, hits give low values 1 | S. cerevisiae deletion strains, locus YLR102C, strain apc9, hits give low values 0.976 | S. cerevisiae deletion strains, locus YLR262C, strain YPT6, hits give low values 1.03 | S. cerevisiae deletion strains, locus YLR268W, strain sec22, hits give low values 0.973 | S. cerevisiae deletion strains, locus YLR371W, strain rom2, hits give low values 0.997 | S. cerevisiae deletion strains, locus YLR418C, strain cdc73, hits give low values 0.906 | S. cerevisiae deletion strains, locus YML016C, strain PPZ1, hits give low values 0.998 | S. cerevisiae deletion strains, locus YML032C, strain rad52, hits give low values 0.97 | S. cerevisiae deletion strains, locus YML124C, strain tub3, hits give low values 0.977 | S. cerevisiae deletion strains, locus YMR078C, strain ctf18, hits give low values 0.979 | S. cerevisiae deletion strains, locus YMR223W, strain ubp8, hits give low values 0.951 | S. cerevisiae deletion strains, locus YMR263W, strain SAP30, hits give low values 0.987 | S. cerevisiae deletion strains, locus YMR307W, strain GAS1, hits give low values 0.979 | S. cerevisiae deletion strains, locus YNL067W, strain RPL9B, hits give low values 0.983 | S. cerevisiae deletion strains, locus YNL233W, strain BNI4, hits give low values 0.955 | S. cerevisiae deletion strains, locus YNL250W, strain rad50, hits give low values 0.979 | S. cerevisiae deletion strains, locus YNL271C, strain bni1, hits give low values 0.999 | S. cerevisiae deletion strains, locus YNL298W, strain CLA4, hits give low values 1.02 | S. cerevisiae deletion strains, locus YNL307C, strain MCK1, hits give low values 0.961 | S. cerevisiae deletion strains, locus YNL322C, strain KRE1, hits give low values 0.991 | S. cerevisiae deletion strains, locus YNR052C, strain pop2, hits give low values 0.989 | S. cerevisiae deletion strains, locus YOL006C, strain TOP1, hits give low values 0.893 | S. cerevisiae deletion strains, locus YOL012C, strain htz1 1.08 | S. cerevisiae deletion strains, locus YOL147C, strain pex11, hits give low values 0.973 | S. cerevisiae deletion strains, locus YOR061W, strain CKA2, hits give low values 1.01 | S. cerevisiae deletion strains, locus YOR069W, strain VPS5, hits give low values 0.999 | S. cerevisiae deletion strains, locus YOR136W, strain idh2, hits give low values 0.981 | S. cerevisiae deletion strains, locus YOR144C, strain elg1, hits give low values 0.988 | S. cerevisiae deletion strains, locus YOR184W, strain ser1, hits give low values 0.978 | S. cerevisiae deletion strains, locus YOR316C, strain cot1, hits give low values 0.98 | S. cerevisiae deletion strains, locus YPR119W, strain clb2, hits give low values 0.96 | S. cerevisiae deletion strains, locus YPR141C, strain kar3, hits give low values 0.99 | S. cerevisiae deletion strains, locus YPR163C, strain tif3, hits give low values 0.984 | S. cerevisiae deletion strains, locus YPR167C, strain met16, hits give low values 0.961 | S. cerevisiae deletion strains, strain wtn01, hits give low values 0.973 | S. cerevisiae strains, strain wild type, hits give low values 0.99
active: S. cerevisiae deletion strains, locus YBR021W, strain FUR4, hits give low values 0.837

CCOC(=O)C12CC1/C(=N\O)c1ccccc1O2 (centres undefined)
inactive: [1] 0.998 | S. cerevisiae deletion strains, locus YAL040C, strain CLN3, hits give low values 1.05 | S. cerevisiae deletion strains, locus YCL061C, strain MRC1 (second series), hits give low values 0.995 | S. cerevisiae deletion strains, locus YER002W, strain NOP16, hits give low values 1.02 | S. cerevisiae deletion strains, locus YGR229C, strain SMI1, hits give low values 0.991 | S. cerevisiae deletion strains, locus YNL153C, strain GIM3, hits give low values 1.02 | S. cerevisiae deletion strains, locus YNL175C, strain NOP13, hits give low values 1.02 | S. cerevisiae deletion strains, locus YNL197C, strain WHI3, hits give low values 1.02 | S. cerevisiae deletion strains, locus YNL224C, strain SQS1, hits give low values 1 | S. cerevisiae deletion strains, locus YOR083W, strain WHI5 (second series), hits give low values 1.02
